Some of the results follow. Calls of active or inactive are those of the source. Unless noted, no stated cut-off is given here; in the data, active means inhibition above about 25%; inactive means the rest.
Experiments:
[1] = biological target: Nuclear receptor coactivator 3 (Homo sapiens) (UniProt Q9Y6Q9); experiment: SRC3 coactivator transcriptional activity inhibitors, confirmation, cell-based, luminescence, quadruplicate (AID 588792;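 active means mean inhibition over 43.08%, the solvent-only control mean plus 3 SD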;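 further: 0% = DMSO treated cells and 100% = gossypol at 36 µM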); details: HEK293 GAL4-SRC3 luciferase reporter, at 3.6 µM, hits give high values
[2] = test system: transactivating tegument protein VP16 (Human herpesvirus 1), Gal4-VP16 luciferase reporter; experiment: VP16 transactivation inhibitors, counter-screen for SRC3 inhibitor project, cell-based, luminescence, high throughput (AID 588794; in the data active means inhibition above about 30%); details: mammalian cells, VP16-driven luciferase reporter luminescence; at 3.6 µM; hits give high values
[3] = biological target: Nuclear receptor coactivator 1 (Homo sapiens) (UniProt Q15788); experiment: SRC1 coactivator transcriptional activity inhibitors, confirmation, cell-based, luminescence, quadruplicate (AID 588820;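 active means mean inhibition above 46.68%, the untreated control wells mean plus 3 SD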;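 further: 0% = DMSO wells and 100% = gossypol 36 µM treated wells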); details: HEK293 GAL4-SRC1 luciferase reporter, at 3.6 µM, hits give high values
[4] = VP16 transactivation inhibitors, counter-screen for SRC1 inhibitor project, cell-based, luminescence, high throughput (AID 588824); details: cell-based VP16 transactivation luciferase luminescence; at 3.6 µM; hits give high values
[5] = test system: transactivating tegument protein VP16 (Human herpesvirus 1); experiment: VP16 transactivation reporter inhibitors, counter-screen for SRC2 inhibitor project, cell-based, luminescence, single concentration (AID 652007; in the data active means inhibition above about 36%); details: cell-based VP16 transactivation luciferase reporter, at 8.9 µM, hits give high values
[6] = biological target: Nuclear receptor coactivator 2 (Homo sapiens) (UniProt Q15596); experiment: SRC2 coactivator transcriptional activity inhibitors, confirmation, cell-based, luminescence, HEK293, triplicate (AID 652008;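 active means mean inhibition above 46.5%, the solvent-only control mean plus 3 SD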;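 further: 0% = DMSO-treated cells and 100% = Gossypol at 36 µM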); details: HEK293 GAL4-SRC2 luciferase reporter, at 8.9 µM, hits give high values
[7] = Gal4-VP16 luciferase reporter inhibitors, counter-screen for COUP-TFII antagonist project, cell-based, luminescence, HEK293 (AID 687007; in the data active means inhibition above about 13%); details: at 8.5 µM, hits give high values
[8] = biological target: COUP transcription factor 2 (Homo sapiens) (UniProt P24468); experiment: NR2F2 transcriptional activity inhibitors, confirmation, cell-based, luciferase reporter, HEK293, triplicate (AID 687008;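 active means mean inhibition over three repeats above a set limit taken from the earlier primary screen, cut at about 38% in these data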;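 further: 100% = cells given the luciferase reporter alone without the COUP-TF2 vector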); details: HEK293 NGFI-A luciferase reporter, luminescence; at 8.5 µM; hits give high values

Measured: inhibition

Chain of Nuclear receptor coactivator 1 (Homo sapiens) (Q15788 whole entry, looked up, the tested form may be a part): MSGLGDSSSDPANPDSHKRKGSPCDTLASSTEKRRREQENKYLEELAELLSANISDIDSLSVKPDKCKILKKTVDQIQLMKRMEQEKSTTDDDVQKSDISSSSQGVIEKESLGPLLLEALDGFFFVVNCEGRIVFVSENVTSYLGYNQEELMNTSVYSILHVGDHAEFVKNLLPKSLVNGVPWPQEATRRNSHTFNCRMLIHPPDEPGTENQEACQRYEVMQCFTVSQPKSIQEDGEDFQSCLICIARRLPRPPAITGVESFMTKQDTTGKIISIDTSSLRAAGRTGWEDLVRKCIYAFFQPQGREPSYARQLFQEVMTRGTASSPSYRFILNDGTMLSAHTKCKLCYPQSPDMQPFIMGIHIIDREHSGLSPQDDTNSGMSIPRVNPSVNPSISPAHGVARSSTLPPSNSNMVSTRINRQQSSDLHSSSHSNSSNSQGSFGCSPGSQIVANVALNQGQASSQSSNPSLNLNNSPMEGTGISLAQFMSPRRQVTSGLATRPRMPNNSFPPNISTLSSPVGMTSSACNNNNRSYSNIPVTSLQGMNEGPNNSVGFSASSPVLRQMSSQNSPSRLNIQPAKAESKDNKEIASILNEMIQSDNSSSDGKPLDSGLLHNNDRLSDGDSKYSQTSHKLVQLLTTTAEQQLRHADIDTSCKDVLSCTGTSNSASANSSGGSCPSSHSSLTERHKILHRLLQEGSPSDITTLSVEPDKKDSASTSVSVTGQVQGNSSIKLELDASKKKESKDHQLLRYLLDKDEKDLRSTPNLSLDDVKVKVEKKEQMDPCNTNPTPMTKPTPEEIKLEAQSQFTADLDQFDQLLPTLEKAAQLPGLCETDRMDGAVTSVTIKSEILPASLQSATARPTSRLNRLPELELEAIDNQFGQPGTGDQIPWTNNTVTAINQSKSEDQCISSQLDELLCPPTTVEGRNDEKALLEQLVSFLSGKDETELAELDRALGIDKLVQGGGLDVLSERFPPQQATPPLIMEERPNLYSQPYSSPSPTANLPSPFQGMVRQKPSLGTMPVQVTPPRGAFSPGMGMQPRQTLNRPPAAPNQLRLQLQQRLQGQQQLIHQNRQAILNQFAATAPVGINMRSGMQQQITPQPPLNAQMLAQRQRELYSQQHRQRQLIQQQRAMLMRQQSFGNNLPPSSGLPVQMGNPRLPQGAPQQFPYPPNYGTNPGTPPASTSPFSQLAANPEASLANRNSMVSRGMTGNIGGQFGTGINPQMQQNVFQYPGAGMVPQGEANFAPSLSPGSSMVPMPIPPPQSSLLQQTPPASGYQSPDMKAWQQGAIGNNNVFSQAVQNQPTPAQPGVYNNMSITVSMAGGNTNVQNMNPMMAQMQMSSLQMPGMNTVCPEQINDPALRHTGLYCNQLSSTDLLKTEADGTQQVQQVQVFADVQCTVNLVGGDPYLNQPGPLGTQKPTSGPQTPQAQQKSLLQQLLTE
Chain of Nuclear receptor coactivator 2 (Homo sapiens) (Q15596 whole entry, looked up, the tested form may be a part): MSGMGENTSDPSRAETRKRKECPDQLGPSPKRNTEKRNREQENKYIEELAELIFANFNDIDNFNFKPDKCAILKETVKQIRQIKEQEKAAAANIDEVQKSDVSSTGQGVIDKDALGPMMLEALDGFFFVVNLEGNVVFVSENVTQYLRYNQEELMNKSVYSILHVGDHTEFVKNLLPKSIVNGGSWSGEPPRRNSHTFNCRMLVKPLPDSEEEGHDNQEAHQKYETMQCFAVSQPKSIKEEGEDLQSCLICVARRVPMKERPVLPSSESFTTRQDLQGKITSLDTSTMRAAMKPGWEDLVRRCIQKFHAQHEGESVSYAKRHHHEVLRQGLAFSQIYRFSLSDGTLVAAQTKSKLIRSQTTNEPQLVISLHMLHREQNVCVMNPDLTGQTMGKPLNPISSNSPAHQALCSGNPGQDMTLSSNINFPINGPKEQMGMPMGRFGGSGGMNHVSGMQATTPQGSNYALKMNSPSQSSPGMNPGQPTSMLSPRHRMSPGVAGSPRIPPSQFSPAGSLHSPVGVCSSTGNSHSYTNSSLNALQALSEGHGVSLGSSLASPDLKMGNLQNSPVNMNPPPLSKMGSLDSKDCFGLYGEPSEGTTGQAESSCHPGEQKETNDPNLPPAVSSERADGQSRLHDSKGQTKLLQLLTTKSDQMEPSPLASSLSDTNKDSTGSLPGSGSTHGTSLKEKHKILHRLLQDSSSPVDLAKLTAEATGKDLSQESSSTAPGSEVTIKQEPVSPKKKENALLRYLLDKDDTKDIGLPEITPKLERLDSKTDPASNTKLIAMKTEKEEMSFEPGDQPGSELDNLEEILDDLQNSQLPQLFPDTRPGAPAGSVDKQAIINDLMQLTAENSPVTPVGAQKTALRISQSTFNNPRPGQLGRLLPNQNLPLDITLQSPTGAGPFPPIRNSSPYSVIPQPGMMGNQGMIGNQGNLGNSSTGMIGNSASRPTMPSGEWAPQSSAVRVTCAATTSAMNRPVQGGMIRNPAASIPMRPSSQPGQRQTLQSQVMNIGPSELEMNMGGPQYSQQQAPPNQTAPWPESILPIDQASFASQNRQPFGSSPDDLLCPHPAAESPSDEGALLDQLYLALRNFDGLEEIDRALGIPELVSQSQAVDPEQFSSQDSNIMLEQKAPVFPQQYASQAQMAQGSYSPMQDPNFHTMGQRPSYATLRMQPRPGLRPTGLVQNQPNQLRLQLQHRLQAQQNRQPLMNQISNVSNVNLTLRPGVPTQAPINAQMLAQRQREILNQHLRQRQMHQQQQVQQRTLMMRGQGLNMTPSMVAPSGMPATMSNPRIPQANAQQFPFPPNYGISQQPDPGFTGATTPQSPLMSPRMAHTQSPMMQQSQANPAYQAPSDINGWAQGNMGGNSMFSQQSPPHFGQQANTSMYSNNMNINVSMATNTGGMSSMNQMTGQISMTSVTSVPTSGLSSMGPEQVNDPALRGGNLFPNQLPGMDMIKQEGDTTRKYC
Chain of Nuclear receptor coactivator 3 (Homo sapiens) (Q9Y6Q9 whole entry, looked up, the tested form may be a part): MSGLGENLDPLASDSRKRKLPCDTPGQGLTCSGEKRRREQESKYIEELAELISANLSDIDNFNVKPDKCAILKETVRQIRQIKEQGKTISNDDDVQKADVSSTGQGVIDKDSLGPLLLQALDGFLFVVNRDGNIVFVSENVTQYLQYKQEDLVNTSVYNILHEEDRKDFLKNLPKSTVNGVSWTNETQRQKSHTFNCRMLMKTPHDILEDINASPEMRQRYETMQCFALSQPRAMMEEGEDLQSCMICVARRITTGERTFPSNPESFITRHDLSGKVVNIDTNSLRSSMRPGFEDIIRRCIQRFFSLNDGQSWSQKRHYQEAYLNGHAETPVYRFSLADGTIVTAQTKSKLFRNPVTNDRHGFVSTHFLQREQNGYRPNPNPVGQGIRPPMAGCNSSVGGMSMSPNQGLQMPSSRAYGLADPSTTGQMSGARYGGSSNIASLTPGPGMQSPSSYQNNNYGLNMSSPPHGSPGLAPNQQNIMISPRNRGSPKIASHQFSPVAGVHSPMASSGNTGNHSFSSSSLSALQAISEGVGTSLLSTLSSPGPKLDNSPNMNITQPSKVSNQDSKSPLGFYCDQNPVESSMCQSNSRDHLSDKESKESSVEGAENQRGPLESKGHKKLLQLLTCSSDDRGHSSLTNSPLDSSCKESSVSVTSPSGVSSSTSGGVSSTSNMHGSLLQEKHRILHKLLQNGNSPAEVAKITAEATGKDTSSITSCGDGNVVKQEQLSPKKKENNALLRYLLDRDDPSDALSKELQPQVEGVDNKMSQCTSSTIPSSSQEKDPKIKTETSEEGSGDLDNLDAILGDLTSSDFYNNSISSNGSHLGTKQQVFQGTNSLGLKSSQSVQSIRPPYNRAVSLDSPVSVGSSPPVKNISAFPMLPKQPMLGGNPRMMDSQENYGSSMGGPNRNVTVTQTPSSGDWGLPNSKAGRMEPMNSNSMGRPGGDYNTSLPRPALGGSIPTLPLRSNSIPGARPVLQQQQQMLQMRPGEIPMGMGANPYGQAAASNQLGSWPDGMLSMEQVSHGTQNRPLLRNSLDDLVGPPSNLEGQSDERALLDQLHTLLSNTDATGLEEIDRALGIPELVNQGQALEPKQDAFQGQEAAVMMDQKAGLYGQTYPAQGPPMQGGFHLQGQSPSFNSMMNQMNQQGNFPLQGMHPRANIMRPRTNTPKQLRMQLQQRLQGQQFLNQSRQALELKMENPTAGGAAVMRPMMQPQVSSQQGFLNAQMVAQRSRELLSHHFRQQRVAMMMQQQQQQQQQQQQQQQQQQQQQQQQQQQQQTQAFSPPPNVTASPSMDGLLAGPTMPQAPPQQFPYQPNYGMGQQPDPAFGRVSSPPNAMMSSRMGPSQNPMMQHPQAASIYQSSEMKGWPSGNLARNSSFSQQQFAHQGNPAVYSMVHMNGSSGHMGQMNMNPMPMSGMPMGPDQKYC
Chain of COUP transcription factor 2 (Homo sapiens) (P24468 whole entry, looked up): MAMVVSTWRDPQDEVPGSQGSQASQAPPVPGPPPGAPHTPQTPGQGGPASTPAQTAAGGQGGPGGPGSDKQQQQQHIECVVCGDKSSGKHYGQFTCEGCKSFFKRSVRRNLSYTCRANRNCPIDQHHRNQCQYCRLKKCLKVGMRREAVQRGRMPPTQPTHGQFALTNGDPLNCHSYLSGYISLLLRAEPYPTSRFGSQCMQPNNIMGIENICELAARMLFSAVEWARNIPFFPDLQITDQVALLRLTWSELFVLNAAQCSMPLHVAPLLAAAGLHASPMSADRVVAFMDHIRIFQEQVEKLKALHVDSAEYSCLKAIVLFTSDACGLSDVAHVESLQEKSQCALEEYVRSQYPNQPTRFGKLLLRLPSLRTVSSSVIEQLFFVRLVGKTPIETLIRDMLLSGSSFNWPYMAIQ

CCOC(=O)c1cccc(NS(=O)(=O)c2ccc(NC(C)=O)cc2)c1
inactive: [3] 40.5% | [5] -6.82% | [6] 40.8%
active: [1] 43.5% | [2] 35.8% | [4] 26.5%

NC(=O)c1sc2nc3c(c(-c4ccccc4)c2c1N)CCC3
inactive: [5] 12.9% | [8] 31.9%
active: [1] 77.1% | [2] 54.8% | [3] 72.8% | [4] 49.3% | [6] 51% | [7] 18.6%

CC1=C(C(=O)OCc2ccc3c(c2)OCO3)C(c2ccc(Cl)cc2)NC(=O)N1 (stereo not drawn)
inactive: [5] 29.9% | [6] 46.3%
active: [1] 86% | [2] 74.7% | [3] 69.2% | [4] 74.8%

CC1(Cc2ccc(F)cc2)C(=O)Nc2ccc(-c3cccnc3)cc21 (stereo not drawn)
inactive: [5] 10.2% | [6] 36.8%
active: [1] 50.6% | [2] 35.4% | [3] 48.7% | [4] 35.3%

COc1ccc(Cc2nnc(N/N=C/c3ccccc3O)[nH]c2=O)cc1OC
inactive: [5] 21.2% | [6] 38.8%
active: [1] 84.5% | [2] 77% | [3] 76.7% | [4] 82.6%

CNc1ccc2ncc(-c3cccc(C(=O)N(C)C)c3)n2n1
active: [1] 72.2% | [2] 62.2% | [3] 72.4% | [4] 60.8%
inactive: [5] -12.3% | [6] 42.7%

O=c1cc(-c2ccccc2Cl)oc2c([N+](=O)[O-])c(O)cc(O)c12
inactive: [5] 4.67%
active: [1] 61.5% | [2] 44.4% | [3] 51.9% | [4] 37% | [6] 52.9%

COC(=O)CCNc1ccc2c(c1)OCCO2
inactive: [1] 7.16% | [2] -2.66% | [3] -12.2% | [4] -15.9% | [5] -9.29% | [6] 39.5%

CCN(CC)c1ccc(/C=N/NC(=O)c2nnn(-c3nonc3N)c2C(C)C)c(O)c1
active: [1] 77.3% | [2] 72.6% | [3] 68.7% | [4] 65.5%
inactive: [5] -10.2% | [6] 29.9%

Cc1ccccc1C(=O)N1CCN(c2ccc(NC(=O)c3ccc4c(c3)OCCO4)cc2)CC1
active: [2] 43% | [4] 41.5%
inactive: [1] 25.7% | [3] 32.2% | [5] 34.3% | [6] 45.5%

O=C(CN1C(=O)c2ccccc2S1(=O)=O)N1CCc2ccccc21
inactive: [3] 40.8%
active: [1] 60.5% | [2] 60.9% | [4] 65.1% | [5] 65.5% | [6] 85.9% | [7] 65.9% | [8] 74.9%

Cc1nc2cc(N3CCN(C)CC3)c(NC(=O)Cc3ccccc3)cc2c(=O)n1Cc1ccccc1
inactive: [1] 17.6% | [2] 10.3% | [3] -11.5% | [4] -3.19% | [5] 4.08% | [6] 34.5%

Cc1ccc(OCC(=O)c2cc(C)n(Cc3cccs3)c2C)c([N+](=O)[O-])n1
inactive: [1] 21% | [2] 8.55% | [3] 24% | [4] 14.2% | [5] 10.7%
active: [6] 52.2%

CCCN(CC(=O)Nc1ccccc1C)C(=O)CCl
active: [1] 74.9% | [2] 48.1% | [3] 48.8% | [4] 53.4% | [5] 65.6% | [6] 75.8%

COc1ccc(-c2cc(=O)oc3c(C)c(O)ccc23)cc1
active: [1] 49.4% | [2] 39.7% | [3] 50.3% | [4] 26.4%
inactive: [5] -7.99% | [6] 23.3%

COCCn1c(C)cc(C(=O)COc2ccc(C)nc2[N+](=O)[O-])c1C
active: [6] 59.5%
inactive: [1] 24.8% | [2] 1.88% | [3] 12.1% | [4] -5.22% | [5] 23.8%

CN(Cc1nccs1)C(=O)c1cc(COc2cccc3cnccc23)on1
inactive: [1] 27.5% | [3] 19.8% | [5] 16.6%
active: [2] 36.1% | [4] 34.7% | [6] 51.8%

Cc1c(C(C)NC(=O)c2cc(COc3cccc4cnccc34)on2)cnn1C (stereo not drawn)
inactive: [1] 32.4% | [3] 38.3% | [5] 7.45%
active: [2] 40.4% | [4] 33.8% | [6] 46.9%

COc1ccc(-n2c(C)c([N+](=O)[O-])c3ccc(O)c(CN(C)C)c32)cc1
active: [1] 84.5% | [2] 61.8% | [3] 73.1% | [4] 61.4% | [6] 52%
inactive: [5] 24.3%
